Assay outcomes deposited in PubChem by National Center for Advancing Translational Sciences (NCATS).
HEK293 tox: cytotoxic compounds in HEK 293 cells. AID 1345083. Potency, µM (titrated, usually from 115 µM), for the others: at the top dose activity change, negative = cytotoxicity, usual class: inhibitors. 94,000 compounds, 6.6% hits. HEK 293 viability, ATP luminescence (CellTiter-Glo), 48-72 h; also: % is scaled to controls: 0 for no effect and ±100 for the full control effect; nearly all actives have a fitted effect of over 60% in size
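HEK 293 seeded at 250 cells/well receive compound via pintool. After 48 or 72 hr at 37 degree Celsius, 5% CO2 and 95% humidity, CellTiter-Glo is dispensed and luminescence read following 10 min at room temperature.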
GPT2 inh: GPT2 alanine aminotransferase inhibition. Recombinant GPT2, coupled pyruvate oxidase/HRP Amplex Red fluorescence. Potency, µM (doses to about 57.7 µM), for inactives: at the top dose activity change, negative = inhibition, hits mostly inhibitors. 100,000 compounds, 0.25% hits. AID 1671188; also: % is scaled to controls: 0 for no effect and ±100 for the full control effect; nearly all actives have a fitted effect of over 60% in size
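Fluorescence read-out: pyruvate from GPT2 turnover coupled to pyruvate oxidase, HRP and Amplex Red (0.2mM ThPP, 0.2U/mL PO and HRP, 50uM Amplex final). Substrates 250uM a-KG, 2mM L-alanine; enzyme 10ng/uL; 30 min RT.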
3T3 cytotox: NIH 3T3 cell cytotoxicity. NIH 3T3 viability, CellTiter-Glo ATP luminescence, 48-72 h. Potency, µM (top dose mostly 96.7 µM), without a hit: top-dose activity change, negative = cytotoxicity, most hits filed as inhibitors. 94,000 compounds, 4.3% hits. AID 1345082; also: % is scaled to controls: 0 for no effect and ±100 for the full control effect; nearly all actives have a fitted effect of over 55% in size
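Cytotoxicity is measured as loss of cellular ATP: NIH 3T3 cells (400/well) are exposed to compound for 48 or 72 hr at 37 °C, then CellTiter-Glo luminescence is imaged after 10 min at room temperature.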
FLuc inh-1: inhibitors of firefly (Photinus pyralis) luciferase | purified P. pyralis luciferase, luminescence, biochemical | Potency, µM (highest dose often 115 µM), actives largely listed as inhibitors | 76,000 compounds, 2.5% hits | AID 1347043; also: % is scaled to controls: 0 for no effect and ±100 for the full control effect; nearly all actives have a fitted effect of over 65% in size
Target sequence (P08659 whole entry, looked up): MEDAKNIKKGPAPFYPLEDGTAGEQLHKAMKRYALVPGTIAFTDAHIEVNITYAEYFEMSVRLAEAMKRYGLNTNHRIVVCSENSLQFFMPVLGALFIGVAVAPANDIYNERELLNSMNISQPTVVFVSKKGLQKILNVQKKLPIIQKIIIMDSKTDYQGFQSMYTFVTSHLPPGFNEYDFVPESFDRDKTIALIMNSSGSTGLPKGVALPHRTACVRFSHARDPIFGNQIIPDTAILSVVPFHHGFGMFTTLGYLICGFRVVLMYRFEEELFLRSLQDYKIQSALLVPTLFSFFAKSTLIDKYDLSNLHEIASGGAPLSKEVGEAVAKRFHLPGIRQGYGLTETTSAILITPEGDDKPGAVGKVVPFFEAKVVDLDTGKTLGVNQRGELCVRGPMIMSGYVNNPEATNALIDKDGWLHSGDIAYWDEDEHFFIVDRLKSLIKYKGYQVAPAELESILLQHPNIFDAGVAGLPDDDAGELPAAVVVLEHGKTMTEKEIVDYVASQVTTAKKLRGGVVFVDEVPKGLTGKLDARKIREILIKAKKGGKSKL
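Purified 10nM P. pyralis luciferase with 10uM D-luciferin and 10uM ATP in 50mM Tris acetate pH 7.5, 10mM Mg acetate, 0.01% Tween-20, 0.05% BSA. qHTS titration; luminescence read by CCD imager.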
hNpr1 antagonist: human Npr1 receptor antagonism; P16066; HEK293 hNpr1 GloSensor cGMP, ANP-stimulated luminescence; Potency, µM (titrated, usually from 46.3 µM), inactives show at the highest dose activity change, negative = inhibition, most hits filed as inhibitors; 76,000 compounds, 1.6% hits; calls by dose curve; also: % is scaled to controls: 0 for no effect and ±100 for the full control effect; nearly all actives have a fitted effect of over 60% in size
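Compound pre-incubated 30 min at room temperature on GloSensor-loaded HEK293 cells stably carrying hNpr1 and the pGS-40F cGMP biosensor. Stimulation uses hNppA at 0.1 nM final; luminescence is taken at baseline and 20 min post-agonist.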
FLuc SDR no ATP: firefly luciferase binding stabilization, ATP absent; Purified FLuc-C-HiBiT, Nano-Glo HiBiT luminescence, no ATP; Potency, µM (doses to about 32.7 µM), for inactives: top-dose activation (signal gain), usual class: activators; shares compounds with FLuc inh-1; 1,300 compounds, 7.8% hits; also: nearly all actives have a fitted effect of over 55% in size
FLuc SDR ATP: firefly luciferase binding stabilization, ATP added | shares compounds with FLuc inh-1 | purified FLuc-C-HiBiT + ATP, HiBiT complementation luminescence | Potency, µM (titrated, usually from 32.7 µM), for the others: at the top dose activation (gain of signal), actives largely listed as activators | 1,300 compounds, 8.7% hits | AID 1963319;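 also: signal reports ligand binding via conformational change of the enzyme rather than luciferase catalysis; % of control where 0% means no effect; nearly all actives have a fitted effect of over 55% in size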
FLuc inh-2: inhibitors of firefly luciferase enzymatic activity | shares compounds with FLuc inh-1 | purified FLuc-C-HiBiT enzyme, luciferin luminescence | Potency, µM (titrated, usually from 32.7 µM), without a hit: at the highest dose activity change, negative = inhibition, most hits filed as inhibitors | 1,300 compounds, 42% hits | AID 1963320; also: % is scaled to controls: 0 for no effect and ±100 for the full control effect; nearly all actives have a fitted effect of over 70% in size
* hit, by the source's call; i = inactive; u = inconclusive; x = not tested or not shown; [ ] = dose if it differs, or a comment. The list is not random: actives were taken first. Their share in the collection is about 10%. Unless noted, calls follow the shape of the dose curve; as a rule, active = well fitted curve in the direction sought with a large enough effect; inconclusive = small, poorly fitted or top-dose-only effect, or another doubt; inactive = no such curve, though single readings can be large; an effect the other way counts as inactive or inconclusive. Potency is read from the fitted curve at half-maximal effect.

SMILES	HEK293 tox	GPT2 inh	3T3 cytotox	FLuc inh-1	hNpr1 antagonist	FLuc SDR no ATP	FLuc SDR ATP	FLuc inh-2
COCC1(O)CCOC2(CCN(C(=O)c3ccccn3)CC2)C1 (stereo not given)	i	u	-6%	x	x	x	x	x
Cc1ccc(-n2ncc3c(N4CCCCCC4)ncnc32)cc1Cl	x	x	x	x	x	u	u	0.7µM*
COc1ccccc1OCc1nc2ccccc2n1Cc1ccccc1	x	x	x	x	x	15%	9%	u
CN(C)C(=O)c1ccc(-c2cccc(-c3ccn(CC4CC4)n3)c2)o1	u	u	u	7.1µM*	u	24%	u	7.9µM*
C[C@@H]1C(=O)O[C@H]2[C@H]1CC[C@@]1(C)Cc3sc(Nc4ccccc4)nc3[C@@H](C)[C@H]21	u	i	u	u	u	x	x	x
Cc1ncccc1C(=O)N1CC(Oc2ccc(-c3nc(-c4ccccc4)no3)cc2)C1	13µM*	i	u	1µM*	u	22%	u	6.2µM*
Cc1ccccc1NC(=O)c1cnc2c(c1)N(Cc1ccccc1)CCC2	u	-3%[88.5 µM]	u	i	0%[70.6 µM]	x	x	x
O=C(COc1ccccc1F)Nc1ccc(-c2nc3ccccc3s2)cc1	x	x	x	x	x	10%	7%	-5%
Cc1ccc(-n2ncc3c(N4CCCCC4)nc(NCCCO)nc32)cc1	x	x	x	x	x	10%	7%	-10%
CN1C[C@@H](NC(=O)Nc2cccc(C(F)(F)F)c2)C[C@H]1c1nc(-c2cnccn2)no1	i	-3%[88.5 µM]	2%[174 µM]	i	7%[70.6 µM]	x	x	x
O=C(CCC1CCN(C(=O)c2ccccn2)CC1)N1CCC(Cc2ccccc2)CC1	u	4%	-37%	i	-17%	x	x	x
NC(=O)[C@@H]1CCCN1C(=O)c1ccc2oc(-c3cccc(F)c3)nc2c1	u	i[11.5 µM]	u	11µM*	3%	17%	16%	-19%
CCOc1cccc(NC(=O)CSc2ncc(-c3ccccc3)[nH]2)c1	x	x	x	x	x	21%	14%	-16%
COc1cc(C(=O)NC2CCCN(c3cc(-c4ccc(F)cc4)[nH]n3)C2)cc(OC)c1OC (stereo not given)	u	-5%	u	13µM*	-10%	23%	11%	u
Cc1ccc(NC(=O)CN2C(=O)NC3(CCCCC3)C2=O)c(C)c1	-4%	-3%	-14%	i	4%	x	x	x
Cc1ccccc1-c1noc(-c2nc(-c3ccncc3)no2)n1	-6%	-4%	3%	i	-1%	x	x	x
COCCCNC(=O)CCCN1C(=O)COc2ccc(C(=O)COc3ccccc3C)cc21	u	5%	-13%	i	-3%	x	x	x
COCCN1CC(CO)C2(CCN(C(=O)COc3ccccc3)CC2)C1 (stereo not given)	u	1%	-22%	i	-8%	x	x	x
Cc1ccc(C)c(N2CCN(C(=O)C3CCN(c4nc(-c5ccc(C(C)C)cc5)no4)CC3)CC2)c1	x	x	x	x	x	22%	u	u
CN1C(=O)[C@@H]2C[C@@H](CN2Cc2nccs2)Oc2ccccc21	u	4%[88.5 µM]	-6%[138 µM]	i	1%[70.6 µM]	x	x	x
O=C1CC(c2ccccc2)N(Cc2ccncc2)CCCN(C(=O)c2ccc3ncccc3c2)CCN1 (stereo not given)	u	i	u	i	1%	x	x	x
CCCCOC(=O)N1CCC2(CC1)NC(=O)[C@H](O)[C@@H]2C(=O)OCC	-26%	x	u	x	x	x	x	x
COc1ccc(NC(=O)/C(C#N)=C/c2ccc(C)o2)cc1	x	x	x	x	x	22%	17%	u
CS(=O)(=O)N(Cc1cccnc1)C1CN(C(=O)COc2ccc(F)cc2)C1	1%	i	-24%	i	-7%	x	x	x
COc1ccc2nc3n(c2c1)[C@@H](CNS(=O)(=O)c1ccccc1)COC3	u	-3%[88.5 µM]	u	i	-15%[70.6 µM]	x	x	x
SMILES	HEK293 tox	GPT2 inh	3T3 cytotox	FLuc inh-1	hNpr1 antagonist	FLuc SDR no ATP	FLuc SDR ATP	FLuc inh-2
c1cncc(Nc2cc3c(cn2)CN(Cc2cnc[nH]2)CCN3)c1	x	x	x	x	x	11%	9%	-8%
COc1cccc(CN2CCc3nc(Nc4ccc5c(c4)OCCO5)ncc3C2)c1	x	x	x	x	x	17%	13%	u
CCC(=O)NCCC1CCN(C(=O)Nc2ccc(C)cc2)CC1	12%	4%	i	13µM*	-1%	u	u	u
COc1ccccc1C(=O)N1CCCCCC1c1nc(C2CC2)no1 (stereo not given)	u	-5%	-25%	x	x	x	x	x
CCc1cccc(NC(=O)C2CCN(C(=O)c3ncn4c3COC(c3ccc(OC)cc3)C4)CC2)c1 (stereo not given)	-4%	4%	-2%	u	1%	x	x	x
COC(=O)[C@@H]1Cc2ncn(Cc3ccc(Cl)cc3)c2CN1S(=O)(=O)c1ccc(C#N)cc1	-1%	2%	u	i	-4%	x	x	x
COc1ccc(C(=O)N2CCCC(c3nc(-c4ccccc4)no3)CCNC(=O)CC2)c(OC)n1 (stereo not given)	-21%	i	-15%	7.9µM*	u	17%	15%	u
CCc1ccc(C(=O)N2CCC(C3CCNC3)CC2)cc1 (stereo not given)	-27%	-9%	-21%	i	3%	x	x	x
O=C(O)C1CCc2nc(N3CCN(C(=O)C4CCC4)CC3)sc2C1 (stereo not given)	-1%	i	u	6.3µM*	-1%	13%	u	8.8µM*
C=CCC1=C[C@]2(OC)[C@H](C)[C@@H](c3ccc(O)c(OC)c3)O[C@]2(OC)CC1=O	x	i	x	x	x	x	x	x
COc1ccccc1-c1[nH]nc2ncc(-c3ccnc(C)c3)nc12	u	-1%[88.5 µM]	u	i	-1%[70.6 µM]	x	x	x
Cn1ccc2c(C(=O)NCc3cccnc3)nc(-c3cccc(O)c3)cc21	u	-24%[88.5 µM]	u	i	-21%[70.6 µM]	x	x	x
COC(=O)[C@@H]1C[C@H](NC(=O)c2ccc(Oc3ccccc3)cc2)CN1C	-26%	i	-22%	14µM*	-1%	16%	12%	u
O=C(Nc1ccc(-c2nc3ccccc3s2)c(O)c1)c1ccccc1	x	x	x	x	x	14%	11%	-2%
COc1ccccc1Nc1ccnc(N2CCC(N[S+](=O)([O-])c3c(C)noc3C)CC2)n1	u	5%	u	x	x	x	x	x
CC(C)c1ccc(C(=O)N2CCc3[nH]nc(C(=O)NCCCc4ccccc4)c3C2)cc1	-1%	i	0%	i	0%	x	x	x
Cc1c(NC(=O)c2cccc(Cl)c2Cl)cccc1-c1nc2ccccc2s1	x	x	x	x	x	17%	12%	-18%
